Assay outcomes: PubChem, National Center for Advancing Translational Sciences (NCATS)
JMJD2A Tudor: JMJD2A Tudor domain (human) inhibition. AlphaScreen JMJD2A-Tudor / H3K4me3 peptide binding. 4.4% of 390,000 active. Potency, µM (titrated, usually from 114 µM), for inactives: at the top dose activity change, negative = inhibition, hits mostly inhibitors. O75164; further: on the % scale 0 is the no-effect control and ±100 the full control effect; nearly all actives have a fitted effect of over 50% in size
GLS inh: inhibitors of human glutaminase (GLS); Potency, µM (titrated, usually from 45.5 µM), inactives show at the top dose activity change, negative = inhibition, hits mostly inhibitors; O94925; GLS enzymatic activity, qHTS titration; 0.21% of 410,000 active; further: on the % scale 0 is the no-effect control and ±100 the full control effect
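Glutamate formation by hKGA was monitored fluorometrically using coupled glutamate oxidase, HRP and Amplex Red. Substrate was added as 1 mM L-glutamine solution; incubation was 30 min at RT after an initial read.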
HP1b chromo inh: HP1-beta chromodomain-methylated histone interaction inhibition; P83916; AID 540317; Potency, µM (titrated, usually from 114 µM), without a hit: at the highest dose activity change, negative = inhibition, usual class: inhibitors; AlphaScreen HP1-beta / biotin-H3K9me3 peptide binding; 0.56% of 390,000 active; further: nearly all actives have a fitted effect of over 70% in size
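AlphaScreen: HP1-beta (50 nM) preformed 30 min with biotin-H3(1-18)K9me3 peptide (50 nM) in PBS pH 7.4, 0.01% Tween-20. Compound added for 30 min at RT, then streptavidin donor/nickel chelate acceptor beads (10 ug/mL) for 30 min.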
G9a inh: G9a (human) methyltransferase inhibition. Q96KQ7. G9a H3K9 monomethylation, AlphaScreen, 2 h. Potency, µM (highest dose often 102 µM), for the others: at the top dose activity, negative = inhibition, actives largely listed as inhibitors. 8.8% of 350,000 active. AID 504332; further: on the % scale 0 is the no-effect control and ±100 the full control effect; nearly all actives have a fitted effect of over 75% in size
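G9a (20 nM) was preincubated 15 min with compound, then reacted 2 h at room temperature with 500 nM biotin-H3K9 peptide and 20 µM SAM. Monomethyl-H3K9 detected by AlphaScreen using anti-H3K9me1 antibody.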
BAZ2B block: inhibitors of human BAZ2B bromodomain | 4.4% of 360,000 active | AlphaScreen BAZ2B-H3K14Ac peptide displacement | Potency, µM (titrated, usually from 114 µM), without a hit: at the highest dose activity change, negative = inhibition, most hits filed as inhibitors; further: on the % scale 0 is the no-effect control and ±100 the full control effect; nearly all actives have a fitted effect of over 60% in size
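BAZ2B (50 nM) with biotin-H3(5-23)K14Ac peptide (50 nM) in PBS pH 7.4, 0.01% Tween-20, preformed 30 min, then compound 30 min at room temperature; top concentration 110uM. AlphaScreen streptavidin donor/nickel chelate acceptor beads (10 ug/mL final), 20 min dark, signal read.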
Active calls of the source: *; ! = not confirmed by another sample; [ ] = remark or other dose. Hits are enriched below; roughly 10% of the tested compounds scored in any of these assays. The call rests on the fitted dose curve; in most records, active means well fitted curve in the direction sought with a large enough effect; inconclusive means small, poorly fitted or top-dose-only effect, or another doubt; inactive means no such curve, though single readings can be large; an effect the other way counts as inactive or inconclusive. Potency means the concentration at half of the fitted maximal effect.

For Cc1cccc(N(C)C(=O)c2cc3c(=O)oc4ccc(C)cc4c3s2)c1 the results were JMJD2A Tudor -11%, GLS inh 2%, HP1b chromo inh 31%, G9a inh -46%[59 µM] and BAZ2B block -3%.
For CC12CCC(C(=O)N(CCCN3CCN(Cc4ccccc4)CC3)C1=O)C2(C)C (centres undefined) the results were JMJD2A Tudor inconclusive, GLS inh -12%, HP1b chromo inh 5%, G9a inh inconclusive and BAZ2B block 50µM*.
Screening CCC(=O)N1CCc2cc(S(=O)(=O)CCC(=O)Nc3cccc(C)n3)ccc21 returned JMJD2A Tudor -12%, GLS inh 2%, HP1b chromo inh 56%, G9a inh 50µM* and BAZ2B block 7%.
For COCCNC(=O)c1cc2cc(Cl)cc(Cl)c2oc1=O the results were JMJD2A Tudor -6%, GLS inh -9%, HP1b chromo inh inconclusive, G9a inh 45µM* and BAZ2B block -3%.
For CC(=O)Nc1ccc(NC(=O)C/C(C)=N/NC(=O)C(=O)N2CCCC2)cc1 the results were JMJD2A Tudor -20%, GLS inh 15%, HP1b chromo inh 40%, G9a inh 35µM* and BAZ2B block -32%.
`N#CCCNC(=O)CCN1CCOCC1` gave JMJD2A Tudor inconclusive, GLS inh -8%, HP1b chromo inh 24%, G9a inh 28µM* and BAZ2B block -4%.
For COc1cc(CNn2cn[nH]c2=S)ccc1OCC(=O)NC(C)(C)C the results were JMJD2A Tudor inconclusive, GLS inh -5%, HP1b chromo inh 52%, G9a inh 18µM* and BAZ2B block -33%.
COc1ccc(NC2=C(c3ccccc3)C(=O)c3ccccc32)cc1Cl was read as JMJD2A Tudor -27%, GLS inh 3%, HP1b chromo inh 33%, G9a inh 13%[59 µM] and BAZ2B block 0%.
`CC(C)(C)c1ccc(C(=O)N2CCC2(C)C(=O)NCc2ccc3c(c2)OCO3)cc1` (centres undefined) gave GLS inh -2%.
For CCOc1cc(/C=C2\SC(=S)N(NC(=O)c3cccnc3)C2=O)ccc1O the results were JMJD2A Tudor -35%, GLS inh 5%, HP1b chromo inh inconclusive, G9a inh 10%[12.7 µM] and BAZ2B block 10µM*.
For Cc1cc(Cl)c2ccccc2n1 the results were JMJD2A Tudor 0%, GLS inh 4%, HP1b chromo inh 42%, G9a inh -8%[59 µM] and BAZ2B block 4%.
Screening CCNC(=O)COC(=O)c1cc(-c2ccco2)nc2ccccc12 returned JMJD2A Tudor 56µM*, GLS inh inconclusive, HP1b chromo inh inconclusive, G9a inh 40µM* and BAZ2B block 50µM*.
For COc1ccc(Cc2nnc(NC(=O)C3CCCO3)s2)cc1 (centres undefined) the results were JMJD2A Tudor -5%, GLS inh 0%, HP1b chromo inh 27%, G9a inh inconclusive and BAZ2B block -37%.
`Cc1cccc(NC(=O)c2cnc3sc(N4CCCC4)nn3c2=O)c1C` gave JMJD2A Tudor 1%, GLS inh 5%, HP1b chromo inh 50%, G9a inh 10%[59 µM] and BAZ2B block 4%.
Cc1ccccc1CN1C(=O)c2ccccc2S(=O)(=O)c2ccc(C(=O)OCC3CCCO3)cc21 (centres undefined) was read as JMJD2A Tudor -23%, GLS inh 0%, HP1b chromo inh 44%, G9a inh -3%[59 µM] and BAZ2B block -4%.
Screening CC(C)CC1NC(=O)N(CC(=O)Nc2cc(S(=O)(=O)N3CCOCC3)ccc2Cl)C1=O (centres undefined) returned JMJD2A Tudor 1%, GLS inh 3% and HP1b chromo inh 45%.
For Cc1ccc(CN2CCN(/N=C/c3cccnc3)CC2)cc1 the results were JMJD2A Tudor -25%, GLS inh 6%, HP1b chromo inh 3%, G9a inh 11%[59 µM] and BAZ2B block -33%.
COc1cc(C)ccc1OCCCOc1cc(C)ccc1Cl was read as JMJD2A Tudor 68%, GLS inh 23% and HP1b chromo inh 107%.
Cc1ccc2c(c1)N(C(=O)N1CCC(C(=O)NCc3cccc(Br)c3)CC1)CCO2 was read as JMJD2A Tudor -11%, GLS inh -2%, HP1b chromo inh 40%, G9a inh -34%[59 µM] and BAZ2B block -2%.
Cc1cnc(CNc2ncncc2-c2cccc(C#N)c2)cn1 was read as G9a inh 0%[0.501 µM].
Screening Cc1n(CC(O)COCc2ccccc2)c2ccccc2[n+]1C (centres undefined) returned JMJD2A Tudor -8%, GLS inh -2%, HP1b chromo inh 24%, G9a inh 17%[59 µM] and BAZ2B block 56µM*.
Screening CCOc1cc(C)c(C(C)C)cc1S(=O)(=O)NCc1ccccn1 returned JMJD2A Tudor inconclusive, GLS inh 1%, HP1b chromo inh 27%, G9a inh 9%[59 µM] and BAZ2B block -1%.
For COc1ccc(N2CCN(C(=O)C3Cc4ccccc4CN3C(=O)c3ccco3)CC2)cc1 (centres undefined) the results were JMJD2A Tudor -22%, GLS inh 42%, HP1b chromo inh 12%, G9a inh inconclusive and BAZ2B block -31%.
`Cc1cc(C)c(/C=N/NC(=O)c2nnn(-c3nonc3N)c2CN2CCC(C)CC2)c(C)c1` gave JMJD2A Tudor -4%, GLS inh -3%, HP1b chromo inh 14%, G9a inh inconclusive and BAZ2B block -1%.
`CCCn1c2ccccc2c2nnc(SCCN3CCOCC3)nc21` gave JMJD2A Tudor -24%, GLS inh 3%, HP1b chromo inh 37%, G9a inh inconclusive and BAZ2B block -20%.
`CCOc1cc(C(c2c(C)[nH][nH]c2=O)c2c(C)[nH][nH]c2=O)ccc1OC(=O)c1cccc([N+](=O)[O-])c1` gave JMJD2A Tudor inconclusive, GLS inh 56%, HP1b chromo inh -14%, G9a inh 3.5µM* and BAZ2B block -36%.
For c1ccc(-c2ccccc2OCCN2CCCC2)cc1 the results were JMJD2A Tudor 22µM*, GLS inh 8%, HP1b chromo inh inconclusive, G9a inh 7.9µM* and BAZ2B block 56µM*.
For CCOC(=O)N1C2=NC(C(=O)OC)=C(C(=O)OC)[C@@H]3N(C)c4ccc(OC)cc4[C@]23C[C@H]1C(=O)OC the results were JMJD2A Tudor -12%, GLS inh 35% and HP1b chromo inh 25%.
COc1ccc(N(Cc2cc(=O)[nH]c3ccccc23)C(=O)c2ccco2)cc1 was read as JMJD2A Tudor inconclusive, GLS inh 4%, HP1b chromo inh 10%, G9a inh 50µM* and BAZ2B block 1%.
For COc1ccc(N2CCN(C(=O)c3cc4c(-c5ccc(Cl)cc5)nn(C)c4s3)CC2)cc1 the results were JMJD2A Tudor inconclusive, GLS inh 10%, HP1b chromo inh -1%, G9a inh 35µM* and BAZ2B block 10µM*.
Screening Fc1ccc(C(c2ccc(F)cc2)N2CCN(C/C=C/c3ccccc3)CC2)cc1 returned JMJD2A Tudor inconclusive, GLS inh -3%, HP1b chromo inh 10%, G9a inh 21µM*! and BAZ2B block inconclusive.
